Experiment in all cases: NCI-60 one-dose screen, 48 h (100 = growth as untreated, 0 = no growth, -100 = all killed)
Common to all, as to settings: 10 µM unless noted

Test [1] has as its system K-562 leukemia.
Test [2] has as its system MALME-3M melanoma.
Test [3] relates to MDA-MB-231 breast.
Test [4] deals with RXF 393 renal.
For test [5], the system named is SF-268 CNS.
Test [6] deals with SF-539 CNS.
The test system of test [7] is UACC-257 melanoma.
Test [8] relates to M14 melanoma.
Test [9] relates to HCT-15 colon.
The subject of test [10] is HT29 colon.
Test [11] relates to SNB-75 CNS.
The test system of test [12] is SNB-19 CNS.
Test [13] deals with U251 CNS.
Test [14] relates to PC-3 prostate.
The subject of test [15] is SK-MEL-5 melanoma.
Test [16] has as its system UACC-62 melanoma.
Test [17] relates to LOX IMVI melanoma.
The subject of test [18] is SK-MEL-28 melanoma.
Test [19] deals with SK-MEL-2 melanoma.

The panel holds about 83,000 compounds, 20% with a hit somewhere; the sample as a whole holds those more often.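 Compound tested at a single concentration for 48 hours in 96-well plates; a percent growth value below 10 was scored as active.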 Unmarked numbers belong to inactive results. Calls of active or inactive are those of the source.

As for `O=C(NCCCO)c1cc(Cl)ccc1O`, the growth in test [1] is 11.1%; in test [2], 0.89% (active); in test [3], 28.2%; in [4], 40.7%; in test [5] it was 28.4%; in test [6] it was 45%. Besides, the growth in test [7] is 16.4%; in test [8] it was 30.3%; in test [9] it was 77.5%; in test [10], 3.68% (active); in test [11], 27.8%; in test [12], 31.1%. Further, the growth is 12.3% in [13]; 7.13% (active) in [14]; 18.4% in test [15]; 9.67% (active) in test [16]; 13.3% in test [17]; 38% in test [18]. In addition, the growth in test [19] is -19% (active).
With `C/C(=N/N=C(N)N)c1ccc(Cl)cc1`, the growth in test [1] is 67.8%; in test [2] it was 143%; in test [3] it was 84%; in [4] it was 90.5%; in [5], 101%; in test [6] it was 100%. In addition, the growth in test [7] is 77.1%; in test [8], 86.9%; in [9], 102%; in [10], 80.9%; in test [11], 81.3%; in test [12] it was 92.6%. In addition, the growth in test [13] was 89.4%; in [14] it was 42.3%; in [15] it was 94.1%; in test [16], 91.2%; in test [17], 86.5%; in [18], 178%. Moreover, the growth in [19] was -5.11% (active).
For `CC/C(=C\c1ccc(N(C)C)cc1)c1nc2ccccc2c(=O)[nH]1`, the growth in test [1] was 71.4%; in test [2], 144%; in [3] it was 91.2%; in test [4], 99.6%; in [5], 92.9%; in test [6], 106%. The growth in [7] is 111%; in test [8], 121%; in test [9] it was 99.8%; in [10], 81.7%; in test [11], 88.3%; in [12] it was 102%. The growth was 86.3% in test [13]; 107% in test [14]; 97.4% in [15]; 84.1% in test [16]; 94.2% in test [17]; 152% in test [18]. Moreover, the growth in [19] is -13.9% (active).
Consider `COc1ccc(-c2oc3cc(O)c(OC)c(O)c3c(=O)c2OC)cc1O`, for which the growth was 8.02% (active) in test [1]; 38.9% in test [2]; 11.1% in test [3]; 7.24% (active) in [4]; 13.6% in test [5]; -16% (active) in test [6]. Besides, the growth in test [7] is 53.4%; in [8] it was -24.8% (active); in test [9] it was 17.3%; in test [10], 46.2%; in test [11], 16.4%; in test [12] it was 30.9%. Further, the growth is 14% in [13]; 15.5% in [14]; 8.22% (active) in test [15]; 36% in test [16]; 15.8% in [17]; 60.6% in [18]. Besides, the growth in [19] is 45.6%.
Regarding `CCN(CC)c1ccc(N=Nc2cc(Cl)ccc2Cl)c(NC(=O)CCC(=O)O)c1`, the growth is 98.8% in [1]; 91.8% in test [2]; 81.4% in [3]; 116% in test [4]; 105% in test [5]; 79.9% in test [6]. Further, the growth is 117% in test [7]; 101% in test [8]; 89.5% in test [9]; 111% in [10]; 91.1% in test [11]; 110% in [12]. Further, the growth in test [13] was 94.7%; in test [14], 90.1%; in test [15], 103%; in [16], 101%; in test [17], 99.1%; in [18], 120%. Also, the growth in test [19] was 118%.
For the compound `CCN(CC)c1ccc(C(O)C2=CC(=O)c3ccccc3C2=O)cc1` (centres undefined), the growth in test [1] is 2.86% (active); in [2], -11.3% (active); in test [3], -51% (active); in test [4], -80.2% (active); in test [5], -30.9% (active); in test [6] it was -38.2% (active). For the same compound, the growth was 9.28% (active) in [7]; 13.8% in test [8]; 30.3% in [9]; 9.6% (active) in test [10]; 24.9% in test [11]; 15.3% in test [12]. For the same compound, the growth in test [13] was -80.9% (active); in [14], -2.59% (active); in test [15], -38% (active); in [16], -45.3% (active); in [17] it was -51.8% (active); in test [18] it was -23.1% (active). For the same compound, the growth in test [19] was -27.9% (active).
For `COc1ccc(-c2noc(N)c2-c2cc(OC)c3c(c2)OCO3)cc1`, the growth in [1] is 2.56% (active); in test [2] it was -2.12% (active); in [3] it was 47.6%; in test [4] it was 32.4%; in test [5] it was 35.6%; in test [6], 9.14% (active). Further, the growth was 50.8% in test [7]; 11.7% in test [8]; 20.6% in test [9]; 7.22% (active) in [10]; 3.98% (active) in test [11]; 53.5% in [12]. Also, the growth in test [13] is 10.7%; in [14], 31.1%; in test [15], 21.2%; in test [16] it was 44.1%; in [17], 29.7%; in [18], 51.8%. The growth in [19] is -1.35% (active).
For `O=C(N1CCC(CN=c2cc3n(-c4ccc(Cl)cc4)c4ccccc4nc-3cc2Nc2ccc(Cl)cc2)CC1)N1CC1`, the growth in [1] was -66.5% (active); in test [2] it was -72.5% (active); in [3] it was -56.9% (active); in test [4], -93.3% (active); in [5] it was -63.6% (active); in [6], -88% (active). The growth is -94.4% (active) in [7]; -73.8% (active) in test [8]; -36.8% (active) in test [9]; -97.9% (active) in test [10]; -60.6% (active) in [11]; -67.7% (active) in test [12]. Moreover, the growth was -62.5% (active) in test [13]; -97.6% (active) in test [15]; -77.5% (active) in test [16]; -67.5% (active) in test [17]; -90.8% (active) in test [18]; -80.8% (active) in test [19].
With `C[n+]1ccc(C#N)c2ccccc21`, the growth in test [1] is 84.8%; in test [2] it was 26.7%; in [3], 101%; in test [4] it was 78.8%; in test [5] it was 92%; in test [6], 99.5%. Besides, the growth in test [7] is 110%; in test [8], 98.6%; in [9], 88.4%; in [10] it was 65.1%; in test [12], 109%; in test [13], 104%. Moreover, the growth in [14] is 107%; in test [15] it was 99.1%; in [16], 115%; in [17], 85.5%; in test [18] it was 106%; in test [19], 77.5%.

For the origin of these results see PubChem BioAssay (NCI).
